Reference: PubChem BioAssay AID1159580 (chemical genetic matrix, 2015)
Among all 5,500 compounds or so, about 2,000 (36%) were called active. Not shown: some 18% with an inconclusive outcome. Rule as the data show it: active = normalized growth mostly below about 0.91 (no sharp cut-off); inconclusive = no clear call, values can overlap the other calls; inactive = mostly above about 0.92. This is one part of the list.

Assay: chemical genetic growth profiling, strain panel (AID 1159580);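 also: tested at 20 µM; growth read once vehicle control cultures reached saturation at 30 °C; 1 = growth at the plate median or of vehicle wells; lower values mean less growth of the strain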
Conditions: S. cerevisiae deletion strains, growth OD

Measured: normalized growth

C[N+](C)(C)CC(=O)O
inactive: locus YAL040C, strain CLN3, stronger effect = lower value 0.989 | locus YDR150W, strain NUM1, stronger effect = lower value 0.995 | locus YDR363W, strain ESC2, stronger effect = lower value 1.02 | locus YER002W, strain NOP16, stronger effect = lower value 1 | locus YGR078C, strain PAC10, stronger effect = lower value 0.998 | locus YJR075W, strain HOC1, stronger effect = lower value 1.01 | locus YMR307W, strain GAS1, stronger effect = lower value 1.02 | locus YNL175C, strain NOP13, stronger effect = lower value 1.01 | locus YNL197C, strain WHI3, stronger effect = lower value 1 | locus YNL224C, strain SQS1, stronger effect = lower value 1.01 | locus YNL322C, strain KRE1, stronger effect = lower value 1 | locus YOR083W, strain WHI5 (second series), stronger effect = lower value 1.01
